Experimental data: PubChem BioAssay AID1532 (PCMD, 2009)
About 420 (0.38%) of roughly 110,000 compounds were called active. Cut-off read from the data, not from the text of the source: active = inhibition above about 30% (passing the limit was not always enough); inconclusive = no clear call, values can overlap the other calls. The list comes from a sample in which actives are over-represented; it also holds similar structures and randomly drawn compounds.

Test system: RmlC (dTDP-4-dehydrorhamnose 3,5-epimerase) and RmlD (dTDP-4-dehydrorhamnose reductase), coupled enzyme assay
Assay: RmlC and RmlD coupled enzyme inhibitors, primary screen, biochemical, 384-well, compound mixtures, retest (AID 1532)
Settings: 384-well mixture HTS, at 5.5 µM, stronger effect = higher value
[1] = measured here: mean retest inhibition

SMILES | inhibition | inhibition [1] [%]
CC(C)=CCC/C(C)=C/C(=O)O | 2.81% (inactive) | 
COc1ccc(C[C@H]2CN3C(=NC[C@H]3C)N2CCNC(=O)CCC2CCCCC2)cc1 | 6.01% (inactive) | 
CCOC(=O)/C=C/c1ccc(C(F)(F)F)cc1S(=O)(=O)NC(C)(C)C | 32.4% (inactive) | -3.06
CC1(C)S[C@@H]2[C@H](NC(=O)COc3ccccc3)C(=O)N2C1C(=O)OCc1ccccc1 (some centres not stated) | 5.36% (inactive) | 
CN1CCN(C(=O)C2=C[C@H](c3ccc4c(c3)OCO4)C[C@H](OCc3ccc(CO)cc3)O2)CC1 | 8.25% (inactive) | 
c1ccc(-c2cn3c(n2)CCc2ccc4cccnc4c2-3)cc1 | -52.8% (inactive) | 
CN(C(=O)c1ccno1)c1nnc(-c2cccnc2)s1 | 11.4% (inactive) | 
CCO[C@@H]1OC(C(N)=O)=C[C@H](c2ccc(Br)cc2)[C@H]1CCCO | 3.81% (inactive) | 
CCOC(=O)N1CCN(C(=O)c2cc3c(ccc4ccccc43)oc2=O)CC1 | 2.38% (inactive) | 
COC(C[C@@H]1O[C@@H]1C(=O)[C@@H](C)OCc1ccccc1)OC | 13.7% (inactive) | 
O=C(Nc1ccccc1)c1ccccc1NC(=O)C(F)(F)F | 8.91% (inactive) | 
CC(C)[C@@H]1NC(=O)c2cc([N+](=O)[O-])cc(I)c2NCCC[C@@H](C(=O)NC(CC(=O)O)C(N)=O)NC(=O)[C@H](CO)NC1=O (some centres not stated) | -19.9% (inactive) | 
O=C(NCc1cc(C(F)(F)F)cc(C(F)(F)F)c1)C1CC(c2cccc(F)c2)=NO1 (configuration not stated) | 2.58% (inactive) | 
CCCC[C@@H]1CN=C(N)N1CCCC | -28.4% (inactive) | 
O=C(NCC1CC1)c1onc(CSc2ccccc2)c1C(=O)NCC1CC1 | -3.31% (inactive) | 
C#Cc1ccc([C@@H]2C=C(C(=O)O)O[C@H](OCCCCO)C2)cc1 | -5.63% (inactive) | 
C[C@@H](C(=O)N1CCNCC1)n1cc(CCC(=O)O)nn1 | -10.6% (inactive) | 
OCC[C@H]1C[C@H](O)[C@@H](O)[C@]2(CCCCO2)O1 | 7.31% (inactive) | 
C[C@@H]1NC(=O)c2cc([N+](=O)[O-])cc(F)c2NCCC[C@@H](C(N)=O)NC(=O)[C@H](CC(N)=O)NC1=O | 5.67% (inactive) | 
CCCCN1C(N)=NC[C@@H]1Cc1ccccc1 | -9.09% (inactive) | 
CCOC(=O)/C=C/CN(C(=O)OC(C)(C)C)S(=O)(=O)N1CC=CC1 | -3.8% (inactive) | 
COc1cc(OC)c2ccc(=O)oc2c1C(CCN1CCN(c2ccccc2)CC1)c1ccc2c(c1)OCO2 (configuration not stated) | -3.48% (inactive) | 
CNC(=O)c1cc2c(ccc3ccccc32)oc1=N | 52.7% (active) | 155
CCOC(=O)c1cccc(NC(=O)c2ccc(F)cc2F)c1 | -9.66% (inactive) | 
C#CCNC(=O)C1=C[C@@H](c2ccccc2)[C@H](CCCO)[C@@H](OCC)O1 | 0.66% (inactive) | 
Cc1ccc(-c2cc(=O)c3ccc(F)cc3[nH]2)cc1 | -13.2% (inactive) | 

SMILES | inhibition | inhibition [1] [%]
COC(=O)c1ccc(C(NC(=O)OCc2ccccc2)/C(F)=C/[C@@H](C)C(=O)O)cc1 (some centres not stated) | 3.33% (inactive) | 
Cc1cc(C(=O)Nc2c(C)n(C)n(-c3ccccc3)c2=O)cs1 | -9.2% (inactive) | 
NC(=O)CC[C@@H]1NC(=O)[C@@H]2CCCN2C(=O)c2cc([N+](=O)[O-])cc(F)c2NCCC[C@@H](C(N)=O)NC1=O | -71.2% (inactive) | 
Cc1nc(-c2ccccc2)sc1C1(C)CC(c2cccnc2)=NO1 (configuration not stated) | 1.85% (inactive) | 
COc1ccc(C#Cc2c(-c3ccc(OC)cc3)oc3ccc(-c4ccc5c(c4)OCO5)cc23)cc1 |  | 110
COc1ccc(C2/C=C\CN(S(=O)(=O)c3cccs3)CC(=O)N2Cc2ccc(F)cc2)cc1 (configuration not stated) | -18.6% (inactive) | 
C#CCO[C@@H]1C[C@H](n2cnc3c(=O)[nH]c(NC(=O)C(C)C)nc32)O[C@@H]1CO | 17.4% (inactive) | 
C#CCOCCOCCOCCNc1nc(N2CCN(C(=O)[C@H](C(C)C)n3cc(CCO)nn3)CC2)nc(N2CCN(C(=O)[C@H](C(C)C)n3cc(CCO)nn3)CC2)n1 | -12.1% (inactive) | 
CC(C)(C)CN1C(=O)C(=O)NC[C@H]1Cc1cccc2ccccc12 | -1.48% (inactive) | 
NC(=O)C1=C[C@H](c2csc3ccccc23)C[C@H](OCc2ccc(CO)cc2)O1 | -63% (inactive) | 
COC(=O)Cc1cc(=O)oc2c(C)c(O)ccc12 | 115% (active) | 108
C#CCOCCOCCOCCNc1nc(N2CCN(C(=O)[C@H](Cc3ccc(O)cc3)n3cc(C(N)CC(C)C)nn3)CC2)nc(N2CCN(C(=O)[C@H](CCC(=O)O)n3cc(C(N)[C@H](C)CC)nn3)CC2)n1 (some centres not stated) | 7.73% (inactive) | 
CC(Sc1nc2c([nH]c3ccccc32)c(=O)n1C)c1ccccc1 (configuration not stated) | -7.85% (inactive) | 
COc1ccc(COCCN2CCN(S(=O)(=O)c3ccccc3)CCC2=O)cc1 | 2.31% (inactive) | 
COCc1cc(=O)[nH]c2cc(NC(=O)C(F)(F)F)c(C)cc12 | 39.2% (active) | 46.2
COC(=O)COc1ccc2oc(=O)cc(C)c2c1 | 10.6% (inactive) | 
CC(=O)c1ccc2c(ccc3ccccc32)c1 | 5.48% (inactive) | 
COc1cccc(-c2nnc(N(C)C(=O)c3ccno3)s2)c1 | 11.7% (inactive) | 
c1ccc(-c2ccnc3nc(-n4cccc4)nn23)cc1 | -3.61% (inactive) | 
C=CC1C(OC2OC(CO)C(O)C(O)C2O)OC=C(C(=O)OC)C1CC1CC(=O)CC(CC(=O)CCc2ccc(O)cc2)O1 (configuration not stated) | 3.85% (inactive) | 
NC(=O)CC(NC(=O)Cc1cccc2ccccc12)c1ccc(NCc2cc(F)ccc2F)c([N+](=O)[O-])c1 (configuration not stated) | -7.96% (inactive) | 
CCCc1cc(=O)oc2c(C)c(O)c(CN3CCCCC3)cc12 | 125% (inactive) | 66.6
COP1(=O)C[C@@H](O)[C@@H](O)[C@@H](COCc2ccccc2)O1 (some centres not stated) | 11.1% (inactive) | 
COc1ccc(CNC(=O)[C@@H]2CC=C[C@@H]3CCN(C4CC4)C(=O)[C@@H]32)cc1 | 4.14% (inactive) | 
COc1ccc(CNC(=O)c2cc3c(=O)n4ccccc4nc3n(CC3CCCO3)c2=N)cc1 (configuration not stated) | -12.4% (inactive) | 
CCN1C(=O)N[C@@H](CCc2ccccc2)C(C(=O)OC)=C1C | 4.12% (inactive) | 
